A short description of assay [1]: qHTS assay to identify aromatase inhibitors - cell viability counter screen (AID 743084).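 Further: cells stimulated with testosterone during compound exposure; nearly all actives have a fitted effect of over 55% in size.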 Further: potency means the concentration at half of the fitted maximal effect. In general terms: Quantitative high-throughput screening tests each substance at several concentrations.
A short description of assay [2]: qHTS assay to identify small molecule that activate the aryl hydrocarbon receptor (AhR) signaling pathway - cell viability counter screen (AID 743086). Further: nearly all actives have a fitted effect of over 45% in size. Further: potency means the concentration at half of the fitted maximal effect. In short, it runs like this:
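HepG2-AhR-luc (HG2L7.5c1) cells, 4000/well, were preincubated 5 h at 37C, exposed to compound in qHTS format for 24 hr at 37C, then given CellTiter-Fluor for 30 min; viability was read as fluorescence in the reporter wells.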

Assay [3] in a line: qHTS assay to identify small molecule antagonists of the peroxisome proliferator-activated receptor gamma (PPARg) signaling pathway - cell viability counter screen (AID 743194). Further: nearly all actives have a fitted effect of over 55% in size. Further: potency means the concentration at half of the fitted maximal effect. The note with it: Potency: co-treated with 50 nM rosiglitazone unless noted. In short, it runs like this:
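PPARg-UAS-bla HEK293H cells were plated, rested 5 h at 37 C, then treated with compounds plus rosiglitazone (50 nM final) for 17 h at 37 C; viability was then read by CellTiter-Glo luminescence after 30 min at room temperature.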

Assay [4] can be described thus: qHTS assay for small molecule agonists of the antioxidant response element (ARE) signaling pathway (AID 743202; active means well fitted activation curve with a large enough effect in the signal ratio in the repeat runs, not every such curve was filed as active; the % refers to the signal ratio; further: potency means the concentration at half of the fitted maximal effect). In short, it runs like this:
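Following a 16 h, 37 C exposure of reporter HepG2 cells (ARE-driven beta-lactamase, 2,000 cells/well) to compounds, FRET substrate was applied for 2 h at room temperature and fluorescence intensity recorded.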

The nature of assay [5]: qHTS assay for small molecule agonists of the antioxidant response element (ARE) signaling pathway - cell viability counter screen (AID 743203; calls by dose curve; further: nearly all actives have a fitted effect of over 55% in size; further: potency means the concentration at half of the fitted maximal effect). In outline: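 Measured in the same wells as the beta-lactamase ARE reporter, this read-out is CellTiter-Glo luminescence from HepG2 ARE-bla cells given compounds for 16 hrs.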
The nature of assay [6]: qHTS assay for small molecule activators of the heat shock response signaling pathway - cell viability counter screen (AID 743209). Further: nearly all actives have a fitted effect of over 50% in size. In short, it runs like this: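 Same-well multiplex: after 2.5 h room-temperature incubation with LiveBLAzer B/G substrate and fluorescence reading, CellTiter-Glo reagent was added to HSE-bla HeLa cells that had received compound for 5 h at 37 C; luminescence read after 30 min.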

Assay [7] can be described thus: qHTS assay for small molecule activators of the heat shock response signaling pathway (AID 743210; active means well fitted activation curve with a large enough effect in the signal ratio in the repeat runs, with a control signal flat, not every such curve was filed as active; the % refers to the signal ratio; further: series mostly up to about 63 µM). In outline:
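Heat shock element–beta-lactamase HeLa reporter cells; qHTS with compounds for 5 h at 37 C; detection by FRET substrate fluorescence after 2.5 h at RT.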

Assay [8] is described as follows: qHTS assay to identify small molecule agonists of the peroxisome proliferator-activated receptor delta (PPARd) signaling pathway - cell viability counter screen (AID 743211). Further: nearly all actives have a fitted effect of over 55% in size. Further: potency means the concentration at half of the fitted maximal effect. In short, it runs like this:
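Viability was measured as CellTiter-Glo luminescence (30 min, room temperature) in the same wells as the beta-lactamase readout. GeneBLAzer PPARd UAS-bla HEK293H cells received compound after 5 h plating and were incubated 17 h at 37 C.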

A short description of assay [9]: qHTS assay to identify small molecule antagonists of the peroxisome proliferator-activated receptor delta (PPARd) signaling pathway - cell viability counter screen (AID 743213). Further: nearly all actives have a fitted effect of over 50% in size. Further: potency means the concentration at half of the fitted maximal effect. In outline: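 HEK293H cells with the PPARd UAS-bla reporter, co-treated 17 h at 37 C with compounds and L165041 (300 nM final), were lysed with CellTiter-Glo. Luminescence indicated viable cell content.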

Assay [10] concerns the target Peroxisome proliferator-activated receptor delta (Homo sapiens) (UniProt Q03181). In words: qHTS assay to identify small molecule antagonists of the peroxisome proliferator-activated receptor delta (PPARd) signaling pathway (AID 743215; active means well fitted inhibition curve with a large enough effect in the signal ratio in the repeat runs, not every such curve was filed as active; the % refers to the signal ratio;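 further: cells stimulated with agonist L165041 at 300 nM final during compound exposure; series mostly up to about 62 µM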). In outline:
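Fluorescence from cleaved LiveBLAzer B/G FRET substrate (2 h, room temperature) reports PPARd-driven beta-lactamase in HEK293H UAS-bla cells. Cells had been treated 17 h at 37 C with compound plus 300 nM final L165041.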

Assay [11] can be described thus: qHTS assay to identify small molecule agonists of the farnesoid-X-receptor (FXR) signaling pathway - cell viability counter screen (AID 743218). Further: nearly all actives have a fitted effect of over 45% in size. Further: potency means the concentration at half of the fitted maximal effect. In short, it runs like this:
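Readout: CellTiter-Glo luminescence, 30 min RT, multiplexed after the FXR-bla FRET reading. HEK 293T FXR-UAS-bla cells received compound 5 h post-plating and were incubated 16 h at 37 C.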

A short description of assay [12]: qHTS assay to identify small molecule antagonists of the farnesoid-X-receptor (FXR) signaling pathway - cell viability counter screen (AID 743221; active means well fitted cell-killing curve with a large enough effect in the repeat runs, not every such curve was filed as active; further: nearly all actives have a fitted effect of over 50% in size; further: potency means the concentration at half of the fitted maximal effect). In outline: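 Cytotoxicity counter screen run in the FXR-bla reporter wells: HEK 293T cells exposed to compound with 50 uM (final) chenodeoxycholic acid for 16 h, 37 C, then viability measured by CellTiter-Glo luminescence after 30 min, room temperature.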

The target in assay [13] is Vitamin D3 receptor (Homo sapiens) (UniProt P11473). In words: qHTS assay to identify small molecule antagonists of the vitamin D receptor (VDR) signaling pathway (AID 743223; active means well fitted inhibition curve with a large enough effect in the signal ratio in the repeat runs, not every such curve was filed as active; the % refers to the signal ratio). In short, it runs like this: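 Antagonist mode: compound added to VDR-bla cells alongside agonist 1alpha,25-dihydroxyvitamin D3 (3 nM final), incubation 16 h at 37C. Read-out is LiveBLAzer FRET fluorescence, 2 h at room temperature.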
Chain of Vitamin D3 receptor (Homo sapiens) (P11473 whole entry, looked up): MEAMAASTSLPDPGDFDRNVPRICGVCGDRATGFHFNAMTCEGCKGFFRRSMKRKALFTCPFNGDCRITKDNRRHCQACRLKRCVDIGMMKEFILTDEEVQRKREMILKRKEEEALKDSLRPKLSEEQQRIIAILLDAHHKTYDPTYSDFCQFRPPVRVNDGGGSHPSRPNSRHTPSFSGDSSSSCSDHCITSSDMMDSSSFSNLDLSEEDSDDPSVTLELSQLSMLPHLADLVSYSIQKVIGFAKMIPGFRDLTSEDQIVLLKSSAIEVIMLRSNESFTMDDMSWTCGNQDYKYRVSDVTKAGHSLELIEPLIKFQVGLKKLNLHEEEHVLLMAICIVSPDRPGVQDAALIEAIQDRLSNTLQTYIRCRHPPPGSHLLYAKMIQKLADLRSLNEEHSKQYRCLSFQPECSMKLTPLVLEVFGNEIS

The target is the same in assay [14]. The assay is described as follows: qHTS assay to identify small molecule agonists of the vitamin D receptor (VDR) signaling pathway (AID 743222; calls by dose curve). In short, it runs like this: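 Following 4 h attachment at 37C, VDR-bla cells (2,000 per well) received DMSO-dissolved compounds or controls. After 16 h incubation, LiveBLAzer B/G FRET substrate was added and fluorescence read 2 h later at room temperature.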

The target in assay [15] is Peroxisome proliferator-activated receptor gamma (Homo sapiens) (UniProt P37231). In words: qHTS assay to identify small molecule agonists of the peroxisome proliferator-activated receptor gamma (PPARg) signaling pathway (AID 743094; active means well fitted activation curve with a large enough effect in the signal ratio in the repeat runs, not every such curve was filed as active; the % refers to the signal ratio). In outline:
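Cell-based bla reporter, HEK293H background, PPARg-driven UAS. Pre-incubation 5 h, 37C, 5% CO2. Compound 17 h, 37C. Substrate 1 h RT; fluorescence.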

The target is the same in assay [16]. In words: qHTS assay to identify small molecule antagonists of the peroxisome proliferator-activated receptor gamma (PPARg) signaling pathway (AID 743191; calls by dose curve; further: series mostly up to about 63 µM; nearly all actives have a fitted effect of over 30% in size). In outline:
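GeneBLAzer PPARg UAS-bla HEK293H cells carrying a UAS-driven beta-lactamase reporter were plated at 3000 cells/well, preincubated 5 h at 37C, then given compound for 17 h at 37C; LiveBLAzer B/G FRET substrate was read after 1 h at room temperature.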

Assay [17] concerns the target Peroxisome proliferator-activated receptor delta (Homo sapiens) (UniProt Q03181). The assay is described as follows: qHTS assay to identify small molecule agonists of the peroxisome proliferator-activated receptor delta (PPARd) signaling pathway (AID 743212; calls by dose curve). In outline:
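Beta-lactamase reporter read by fluorescence (LiveBLAzer B/G FRET, 2 h, room temperature). Test agents, in DMSO, incubated at 37 C with PPARd-bla HEK293H cells.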

For assay [18], the target named is Bile acid receptor (Homo sapiens) (UniProt Q96RI1). In words: qHTS assay to identify small molecule agonists of the farnesoid-X-receptor (FXR) signaling pathway (AID 743220; active means well fitted activation curve with a large enough effect in the signal ratio in the repeat runs, not every such curve was filed as active; the % refers to the signal ratio). In outline: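 FXR-UAS-bla HEK 293T cells carrying a UAS-driven beta-lactamase reporter were plated for 5 h at 37C/5% CO2, then exposed to DMSO-dissolved Tox21 10K compounds for 16 h at 37C. A LiveBLAzer B/G FRET substrate was loaded for 2 h at room temperature before fluorescence reading.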
Chain of Bile acid receptor (Homo sapiens) (Q96RI1 whole entry, looked up): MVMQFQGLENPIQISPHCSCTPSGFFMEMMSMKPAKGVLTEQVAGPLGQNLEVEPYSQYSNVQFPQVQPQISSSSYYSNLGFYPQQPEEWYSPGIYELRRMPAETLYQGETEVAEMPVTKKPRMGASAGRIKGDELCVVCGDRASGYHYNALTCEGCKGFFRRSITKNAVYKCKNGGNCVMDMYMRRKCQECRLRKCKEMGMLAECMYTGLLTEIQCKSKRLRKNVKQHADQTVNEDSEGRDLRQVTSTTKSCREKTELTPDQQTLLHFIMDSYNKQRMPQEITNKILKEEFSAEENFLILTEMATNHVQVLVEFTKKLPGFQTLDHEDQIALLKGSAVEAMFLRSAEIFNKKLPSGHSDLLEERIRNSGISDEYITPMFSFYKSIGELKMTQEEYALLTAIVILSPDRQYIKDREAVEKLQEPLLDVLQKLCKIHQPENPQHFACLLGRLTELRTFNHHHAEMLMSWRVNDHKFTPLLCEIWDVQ

The target is the same in assay [19]. In words: qHTS assay to identify small molecule antagonists of the farnesoid-X-receptor (FXR) signaling pathway (AID 743217; active means well fitted inhibition curve with a large enough effect in the signal ratio in the repeat runs, not every such curve was filed as active; the % refers to the signal ratio). In short, it runs like this:
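FRET fluorescence after 2 h room-temperature LiveBLAzer loading gives the readout. Prior step: FXR-bla HEK 293T cells, seeded and incubated 5 h, received test compounds plus 50 uM final CDCA for 16 h at 37 °C.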

Inconclusive results are not listed. Active and inactive are the calls of the source. Unless noted, the call rests on the fitted dose curve; in most records, active means well fitted curve in the direction sought with a large enough effect in the repeat runs; inconclusive means weak or mixed curves; inactive means no such curve, though single readings can be large; an effect the other way counts as inactive or inconclusive.

Chain of Peroxisome proliferator-activated receptor delta (Homo sapiens) (Q03181 whole entry, looked up): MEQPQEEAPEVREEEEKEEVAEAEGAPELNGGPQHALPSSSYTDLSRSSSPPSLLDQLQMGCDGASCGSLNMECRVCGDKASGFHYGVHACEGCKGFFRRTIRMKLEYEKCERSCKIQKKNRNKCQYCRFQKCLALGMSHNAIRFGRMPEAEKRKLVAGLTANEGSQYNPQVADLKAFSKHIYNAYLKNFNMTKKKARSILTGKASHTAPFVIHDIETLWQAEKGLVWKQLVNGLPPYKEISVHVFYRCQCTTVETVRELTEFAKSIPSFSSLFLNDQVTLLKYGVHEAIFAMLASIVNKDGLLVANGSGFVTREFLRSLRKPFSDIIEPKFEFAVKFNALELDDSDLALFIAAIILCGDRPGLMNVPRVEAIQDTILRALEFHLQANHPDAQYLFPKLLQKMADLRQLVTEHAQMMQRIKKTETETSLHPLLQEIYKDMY
Chain of Peroxisome proliferator-activated receptor gamma (Homo sapiens) (P37231 whole entry, looked up): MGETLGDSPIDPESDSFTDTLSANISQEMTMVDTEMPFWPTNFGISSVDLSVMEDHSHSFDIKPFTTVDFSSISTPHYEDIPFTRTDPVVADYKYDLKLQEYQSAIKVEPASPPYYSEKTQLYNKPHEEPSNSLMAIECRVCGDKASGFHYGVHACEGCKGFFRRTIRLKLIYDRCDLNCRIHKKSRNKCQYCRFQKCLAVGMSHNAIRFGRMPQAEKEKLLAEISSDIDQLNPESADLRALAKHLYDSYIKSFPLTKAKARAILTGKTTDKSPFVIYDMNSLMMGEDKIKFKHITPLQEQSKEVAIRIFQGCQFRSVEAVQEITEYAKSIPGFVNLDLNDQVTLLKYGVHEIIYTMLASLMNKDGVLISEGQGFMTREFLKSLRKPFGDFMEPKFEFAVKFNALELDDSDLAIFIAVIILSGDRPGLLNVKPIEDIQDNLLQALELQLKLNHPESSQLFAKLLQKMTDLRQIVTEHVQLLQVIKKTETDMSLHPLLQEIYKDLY

As to `CCN(CC)Cc1nccn1-c1ccc([N+](=O)[O-])cc1C(=O)c1ccccc1Cl`, the Potency entry in assay [1], in [2], in [3], in assay [5], in assay [6] and in assay [7] was “inactive” throughout. Also, the Potency entry in assay [8], in [9], in assay [10], in [11], in [12] and in [13] was “inactive” each time. For the same compound, in [4], the Potency is 21100 nM (active).
With `CC(O)C(=O)[O][Hg][c]1ccccc1` (stereo not given), the Potency in [1] is 1090 nM (active); in assay [2] it was 4860 nM (active); in assay [3] it was 436 nM (active); in assay [5], 686 nM (active); in assay [8], 1380 nM (active); in assay [9], 1950 nM (active). Moreover, the Potency in [11] is 1230 nM (active); in assay [12] it was 2750 nM (active).
As for `[C-]1=CC=CC1.[Cl][Zr+2][Cl].c1cc[cH-]c1`, the Potency entry in assay [1], in assay [2], in [3], in assay [4], in assay [5] and in assay [8] was “inactive” throughout. Also, the Potency result in assay [9], in assay [11], in assay [12] and in assay [14] was “inactive” in each case.
For `CC(C)C(Nc1ccc(C(F)(F)F)cc1Cl)C(=O)OC(C#N)c1cccc(Oc2ccccc2)c1` (stereo not given), the Potency result in [1], in assay [3], in [5], in assay [6], in [8] and in [9] was “inactive” throughout. Besides, the Potency result in assay [10], in assay [11] and in [12] was “inactive” throughout.
Consider `COc1ccc2c(c1OC)C(=O)O[C@@H]2[C@H]1c2cc3c(cc2CCN1C)OCO3`, for which the Potency in assay [1] is 2150 nM (active). Further, the Potency result in [15], in [16], in assay [4], in assay [5], in assay [6] and in assay [7] was “inactive” each time. For the same compound, the Potency entry in [8], in [17], in [9], in assay [10] and in [11] was “inactive” in each case.
For `CCOP(=S)(NC(C)C)Oc1ccccc1C(=O)OC(C)C` (stereo not given), the Potency result in assay [1], in [16], in assay [3], in [6], in [7] and in assay [8] was “inactive” throughout. Besides, the Potency result in assay [17], in assay [9] and in assay [13] was “inactive” in each case. Further, the Potency is 54500 nM (active) in assay [4] and 21900 nM (active) in assay [11].
In the case of `Nc1ccccc1-c1ccccc1`, the Potency result in [1], in [2], in assay [3], in assay [5], in [6] and in assay [8] was “inactive” in each case. The Potency entry in assay [9], in assay [10], in assay [12] and in assay [14] was “inactive” each time.
Turning to `Cc1ccccc1OP(=O)(Oc1ccccc1C)Oc1ccccc1C`, the Potency entry in [1], in assay [15], in [16], in [6], in assay [11] and in assay [18] was “inactive” throughout. Moreover, the Potency result in assay [13] is “inactive”.
Consider `COc1ccc(Cc2nccc3cc(OC)c(OC)cc23)cc1OC`, for which the Potency result in assay [1], in assay [15], in assay [16], in [3], in assay [5] and in assay [6] was “inactive” in each case. Moreover, the Potency entry in [7], in [8], in assay [17], in assay [9], in assay [11] and in assay [12] was “inactive” each time.
Regarding `c1ccc2nc(N3CCNCC3)ccc2c1`, the Potency result in [1], in assay [15], in assay [16], in assay [3], in [7] and in assay [13] was “inactive” throughout.
For `O=[N+]([O-])c1cccc2cccc([N+](=O)[O-])c12`, the Potency entry in [1], in [2], in assay [3], in [5], in assay [6] and in [8] was “inactive” throughout. Also, the Potency entry in [17], in assay [19], in assay [11], in [12] and in assay [13] was “inactive” each time. In addition, in assay [4], the Potency is 9730 nM (active).

For the origin of these results see PubChem BioAssay (Tox21).
